# Compound activity from PubChem.
# D2 PAM-1 = positively modulates the human D2 dopamine receptor allosterically; P14416; HEK293 T-REx D2, calcium flux, EC20 dopamine potentiation; potentiation, % at 10 µM; 0.34% of 340,000 active;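 active means potentiation over 3 SD above the plate norm, cut at about 30% in these data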; further: 0% is about no effect
# Target sequence (P14416 whole entry, looked up): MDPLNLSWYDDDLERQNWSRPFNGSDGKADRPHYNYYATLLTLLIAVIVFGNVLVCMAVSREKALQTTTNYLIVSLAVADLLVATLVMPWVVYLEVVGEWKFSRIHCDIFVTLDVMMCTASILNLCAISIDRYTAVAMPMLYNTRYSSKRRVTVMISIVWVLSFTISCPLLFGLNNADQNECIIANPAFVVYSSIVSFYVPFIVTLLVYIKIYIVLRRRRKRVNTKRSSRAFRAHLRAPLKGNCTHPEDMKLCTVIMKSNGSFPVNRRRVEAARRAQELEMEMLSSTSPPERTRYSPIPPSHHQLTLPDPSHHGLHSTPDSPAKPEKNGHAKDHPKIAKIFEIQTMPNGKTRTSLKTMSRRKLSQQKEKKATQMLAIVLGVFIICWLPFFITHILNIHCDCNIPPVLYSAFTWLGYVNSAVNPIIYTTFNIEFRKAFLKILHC
#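 Calcium flux readout, no-wash dye, 1 read/s. Inducible HEK293 Trex D2 line, overnight 30 C. Compound alone 180 s (agonist flags), then EC20 dopamine, another 180 s to score potentiation.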
# D2 ag-1 = activates the human D2 dopamine receptor; P14416; DiscoveRx PathHunter D2 beta-arrestin, luminescence, 90 min; 100% = 57 uM dopamine signal; activation, % (test concentration not listed); 0.084% of 360,000 active; AID 624465; in the data active means activation above about 40%; inconclusive means between about 15% and that limit
#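 Agonist mode: compounds alone added to overnight-plated D2 PathHunter cells for 90 min at 37 C, with 57 uM final dopamine (EC100) defining full response. Beta-arrestin recruitment detected by chemiluminescent reagent, read after 1 h at ambient temperature.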
# D2 ag-2 = activates the human D2 dopamine receptor; P14416; HEK293 T-REx D2 cells, calcium flux agonist mode; activation, % at 2 µM; 0.53% of 340,000 active; AID 485358;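 active means activation over 3 SD above normal in the single-dose calcium agonist read, cut at about 30% in these data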; further: 0% is about no effect
#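 Calcium-flux readout, 1 cycle/sec over 180 s following compound pin transfer, in inducible HEK293 Trex D2 cells (force-coupled); dopamine controls included. Positive calcium responses during this window marked compounds as potential agonists.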
# D2 antag = antagonizes the human D2 dopamine receptor | P14416 | HEK293 TREx D2 cells, calcium flux, dopamine EC80 | inhibition, % at 10 µM | 2% of 340,000 active; in the data active means inhibition above about 30%; inactive means below that, where a call was filed; further: 0% is about no effect
#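 Tetracycline-induced HEK293 T-REx cells expressing D2 force-coupled to calcium signalling were dye-loaded, exposed to compound for 180 s, then challenged with an EC80 of dopamine; calcium flux was followed kinetically for a further 180 s.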
# D2 PAM-2 = potentiates the human D2 dopamine receptor allosterically. AID 624464. 0.23% of 360,000 active. DiscoveRx D2 beta-arrestin cells, luminescence, 90 min; 100% = 57 uM dopamine signal. potentiation, % (concentration not given with the values). P14416; in the data active means potentiation above about 50%; inconclusive means mostly about 30% to 49%
#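 PathHunter beta-arrestin assay in DiscoveRx D2 cells. Compounds were added with an EC20 of dopamine (50 nM final) for 90 min at 37 deg C. Luminescence was read 1 h after detection reagent, with 57 uM dopamine as the EC100 control.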
# * marks the source's active call; other numbers are inactive results; ? = inconclusive; · = not tested or not shown. The list is not random: actives were taken first. Their share in the collection is about 2.4%.
SMILES,D2 PAM-1,D2 ag-1,D2 ag-2,D2 antag,D2 PAM-2
CCc1nnc(NC(=O)CN2CCN(c3nc(-c4ccccc4)cs3)CC2)s1,-1,3,0,32*,1
Cc1cc(OCC(=O)OCC(=O)N2CCc3ccccc3C2)ccc1Cl,36*,-2,0,24,1
CCN(c1ccccc1)c1nnc(NC(=O)Nc2ccc(Br)cc2F)s1,0,·,1,·,·
CCOC(=O)c1cc(C#N)c(SC(C)C(=O)NC2CCCCC2)nc1C (configuration not stated),-3,-4,0,13,4
CC(C)C1Nc2ccc(S(N)(=O)=O)cc2C2C=CCC21 (configuration not stated),2,5,1,16,52*
CCOC(=O)CSc1nc(-c2ccc(C)cc2C)cc(-c2ccccc2)c1C#N,9,·,2,·,·
Cc1ccc(NC(=O)C2CCCN(S(=O)(=O)c3ccc4[nH]c(=O)ccc4c3)C2)c(C)c1 (configuration not stated),-1,-2,0,0,-1
CCCNC(=O)Cn1cc(S(=O)(=O)N2CCCC2)c(S(=O)(=O)N2CCCC2)c1,-3,-6,0,37*,-11
CC(=O)Nc1ccc(C)cc1NC(C)=O,-5,-3,-1,35*,6
CN1CCN(C2=Nc3cc(F)ccc3Cc3ccccc32)CC1,-26,·,1,33*,·
Cc1ccccc1NC(=O)Cc1nnc(NC(=O)Nc2ccccc2F)s1,4,3,1,14,-8
Cc1cc(C)n(CCOc2nonc2N)n1,-7,0,1,34*,6
CC1CCc2nc3ncn(Cc4ccccc4F)c(=O)c3cc2C1 (configuration not stated),6,·,·,·,·
O=C(CSc1nncs1)NC1CCCCCCC1,12,-4,-1,31*,-4
CC(NC(=O)Cn1cccc1C(=O)c1ccccc1)c1ccc2c(c1)OCCO2 (configuration not stated),34*,-2,0,9,-6
COc1ccc(OC)c(NC(=O)c2c(NCc3ccc(N(C)C)cc3)sc3c2CCCC3)c1,-7,·,0,·,·
CN(C)c1ccc(C(=O)N2CCCC(N3CCN(Cc4ccc5c(c4)OCO5)CC3)C2)cc1 (configuration not stated),-23,-5,1,32*,-44
Cc1ccc(C(=O)NCCc2nnc3ccc(SCC(=O)Nc4ccccc4C)nn23)cc1,3,0,0,41*,-6
Cc1nn(C)c2ncc(C(=O)c3ccccc3O)cc12,13,-1,0,48*,5
Cc1ccc(CCNC(=O)CCNS(=O)(=O)c2ccc3c(c2)oc(=O)n3C)cc1,-11,-3,0,·,0
CCOC(=O)C1CCN(CCC(=O)Nc2ccc(Cl)cc2)CC1,-30,3,3,18,-41
NC(=S)c1csc(CCNC(=O)c2ccccc2)n1,·,-4,·,·,-11
Cc1ccc(S(=O)(=O)N2CCOCC2)cc1NC(=O)COC(=O)c1ccc(Br)o1,·,-5,·,·,-15
O=C(CCl)Nc1ncc(S(=O)(=O)c2ccc([N+](=O)[O-])cc2)s1,·,?,·,·,6
O=c1[nH]c2ccccc2cc1CN(CC1CCCO1)S(=O)(=O)c1ccccc1 (configuration not stated),-25,5,0,35*,0
SMILES,D2 PAM-1,D2 ag-1,D2 ag-2,D2 antag,D2 PAM-2
Cc1cccc(CCNC(=O)C2CCC(CNS(=O)(=O)c3ccccc3)CC2)c1 (configuration not stated),8,·,0,·,·
Cc1sc2nc(CSC(C)C(=O)NC3(C#N)CCCCC3)[nH]c(=O)c2c1C (configuration not stated),-6,-7,0,38*,-28
COc1ccc(C(C)(C)C)cc1NC(=O)COC(=O)CSCc1c(C)noc1C,0,-4,-1,36*,-28
Cc1ccc(CNC(=O)c2ccc([N+](=O)[O-])o2)cc1,-7,-14,0,0,56*
CCOC(=O)c1cc(-c2ccc(OC)cc2)n(CCC(=O)NCCN2CCC(C)CC2)c1C,-21,-2,1,66*,-11
CCN(CC)c1ccc(/C=C/c2cc(-c3ccccc3)c3ccccc3n2)cc1,-6,2,54*,43*,-3
Cc1cc(O)c2c(c1)C(=O)[C@@]13Oc4c5c(c(O)c6c(O)cc(C)cc46)C(=O)C[C@H](O)[C@H]5[C@@H]1[C@@H](O)CC(=O)C3=C2O,·,11,·,·,66*
